For eleven compounds, z-score and composite z-score results are on record in PubChem BioAssay.

Experiment [1] can be described thus: HepG2 liver cancer cell viability effects, profiling panel, resazurin fluorescence, 24 h, PK04 Diversity Set (AID 1172). Note: test concentration not given here. The note with it: higher = more signal. For orientation: Alamar Blue is a resazurin reagent that responds to reducing activity.
A short description of experiment [2]: basal S. cerevisiae growth modulation, no modifier, primary screen, OD600, strain BY4716, 24 h, basal condition (AID 1173). To be noted: OD600, 24 h, higher = more signal, called active from +8 up or from −8 down.
Experiment [3] in a line: MM1S myeloma cell viability, profiling panel, resazurin fluorescence, basal, 24 h, PK04 Diversity Set (AID 1174). Note: test concentration not given here. To be noted: higher = more signal, called active from +8 up or from −8 down.
The target of experiment [4] is Dihydroorotate dehydrogenase (quinone), mitochondrial (Plasmodium falciparum (isolate 3D7)) (UniProt Q08210). The experiment is described as follows: PfDHODH enzyme inhibitors, primary screen, biochemical, C-terminal His tag, absorbance 600 nm (AID 1175).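 Note: recombinant parasite enzyme with a five histidine tag at its C terminus; test concentration not given here.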 To be noted: DCIP absorbance 600 nm, higher = more signal, called active from +8 up or from −8 down.
Experiment [5] can be described thus: P. aeruginosa biofilm formation inhibitors, primary screen, strain PAO1, LB-PBS medium, absorbance 600 nm (AID 1176). Note: test concentration not given here. The note with it: P. aeruginosa PAO1 growth/biofilm, A600, 12 h; higher = more signal.
Experiment [6] in a line: S. cerevisiae RM11-1a growth modifiers, primary screen, strain RM11-1a, OD600, basal, 24 h (AID 1177).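 Note: cultures grown under basal conditions with no added stressor; test concentration not given here.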 The note with it: OD600, 24 h, higher = more signal, called active from +8 up or from −8 down.
Experiment [7] is described as follows: E. coli acrAB mutant growth effects, primary screen, E. coli filamentation inducers, strain DRC39, OD650, 24 h (AID 1178).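 Note: growth measured as culture turbidity by optical density at 650 nm; test concentration not given here.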 To be noted: higher = more signal, called active from +8 up or from −8 down.
Experiment [8] in a line: E. coli acrAB mutant growth effects, primary screen, E. coli filamentation inducers, strain DRC39, OD650, 48 h (AID 1179).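 Note: screen aims at cell division blockers that make cells filament.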 The note with it: E. coli DRC39 delta-acrAB growth, higher = more signal, called active from +8 up or from −8 down.
A short description of experiment [9]: RPMI8226 myeloma cell viability, profiling panel, resazurin fluorescence, basal, 24 h, PK04 Diversity Set (AID 1180).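 Note: RPMI8826 multiple myeloma cell line at 5000 cells per well; test concentration not given here.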 To be noted: higher = more signal.
In experiment [10] the target is E3 ubiquitin-protein ligase XIAP (Homo sapiens) (UniProt P98170). The experiment is described as follows: XIAP binders, primary screen, biophysical, small-molecule microarray, fluorescence 635 nm (AID 1181).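 Note: score merges 667 nm emission and signal to noise over triplicate slides.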 To be noted: small-molecule microarray binding, higher = more signal.

SMILES strings stand for the structures. Active and inactive are the calls of the source. Unless noted, the rule behind the calls is not given here.

Chain of Dihydroorotate dehydrogenase (quinone), mitochondrial (Plasmodium falciparum (isolate 3D7)) (Q08210 whole entry, looked up): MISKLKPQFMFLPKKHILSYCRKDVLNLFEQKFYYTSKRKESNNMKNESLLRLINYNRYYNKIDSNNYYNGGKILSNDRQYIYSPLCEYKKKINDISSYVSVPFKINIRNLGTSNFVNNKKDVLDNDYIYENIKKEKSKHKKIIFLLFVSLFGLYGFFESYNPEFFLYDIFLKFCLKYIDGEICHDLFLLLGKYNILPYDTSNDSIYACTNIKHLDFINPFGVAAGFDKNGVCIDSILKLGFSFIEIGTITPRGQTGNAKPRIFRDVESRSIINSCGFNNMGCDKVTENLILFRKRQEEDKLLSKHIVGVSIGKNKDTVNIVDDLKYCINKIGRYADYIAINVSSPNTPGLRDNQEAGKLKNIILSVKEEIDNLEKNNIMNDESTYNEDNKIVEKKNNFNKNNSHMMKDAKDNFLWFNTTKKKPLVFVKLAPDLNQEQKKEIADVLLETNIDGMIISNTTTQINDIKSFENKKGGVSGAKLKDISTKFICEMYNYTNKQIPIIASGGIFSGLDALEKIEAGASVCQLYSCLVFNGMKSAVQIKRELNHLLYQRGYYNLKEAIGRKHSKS
Chain of E3 ubiquitin-protein ligase XIAP (Homo sapiens) (P98170 whole entry, looked up): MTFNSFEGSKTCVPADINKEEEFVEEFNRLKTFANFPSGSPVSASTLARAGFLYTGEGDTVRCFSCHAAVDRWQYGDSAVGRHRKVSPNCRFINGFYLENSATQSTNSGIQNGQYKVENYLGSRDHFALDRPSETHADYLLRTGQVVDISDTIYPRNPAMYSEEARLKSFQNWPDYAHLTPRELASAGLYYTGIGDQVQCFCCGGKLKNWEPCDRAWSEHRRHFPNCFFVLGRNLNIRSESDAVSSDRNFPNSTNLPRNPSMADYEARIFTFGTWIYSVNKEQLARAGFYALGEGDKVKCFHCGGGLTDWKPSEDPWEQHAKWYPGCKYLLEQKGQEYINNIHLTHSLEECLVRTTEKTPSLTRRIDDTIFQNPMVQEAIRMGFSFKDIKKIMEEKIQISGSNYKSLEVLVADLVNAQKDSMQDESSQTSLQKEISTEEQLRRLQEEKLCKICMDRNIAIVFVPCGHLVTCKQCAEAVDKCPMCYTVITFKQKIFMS

As for `C[N+](C)(C)CCCC[C@@H]1NC(=O)[C@@H]2C[C@H](C(=O)NCCCCCN)[C@H](c3ccc(O)cc3)N2C1=O`, the z-score is 0.236 in experiment [1]; -0.812 (inactive) in experiment [2]; 0.883 (inactive) in experiment [3]; 1.11 (inactive) in [5]; -3.02 (inactive) in experiment [6]; 1.08 (inactive) in experiment [7]. In addition, the z-score in [8] is 1.48 (inactive); in experiment [9] it was 0.555. In addition, the composite z-score is -2.28 (inactive) in experiment [4] and 0.346 in experiment [10].
Consider `C=CC[C@]1(C(=O)NCc2ccccc2)N=C(c2ccc(OCCCO)cc2)O[C@H]1c1ccccc1CN=[N+]=[N-]`, for which the z-score in experiment [1] was 0.238; in [2], -0.0802 (inactive); in experiment [3], -0.871 (inactive); in experiment [5] it was 1.06 (inactive); in experiment [6], 0.149 (inactive); in experiment [7], -0.0443 (inactive). Moreover, the z-score in experiment [8] is -1.25 (inactive); in experiment [9], -0.328. Besides, the composite z-score in [4] is 0.548 (inactive); in experiment [10], -0.0322.
`O=C1NC(=O)C2C1C=CC(C(O)C1CC=CCC1)N2Nc1ccccn1` (stereo not given): the z-score is -1.16 in [1]; 1.05 (inactive) in [2]; -1.35 (inactive) in experiment [3]; 0.916 (inactive) in experiment [5]; 0.636 (inactive) in experiment [6]; -0.857 (inactive) in experiment [7]. In addition, the z-score in experiment [8] was -0.0662 (inactive); in [9], -1.57. Besides, the composite z-score in experiment [4] is 1.07 (inactive); in [10], 0.0512.
Turning to `CC(C)CNC(=O)[C@@]1(Cc2ccccc2I)c2ccccc2C(=O)N(Cc2ccccc2C(F)(F)F)[C@H]1c1ccc(CO)cc1`, the z-score is -0.165 in [1]; 0.428 (inactive) in experiment [2]; -0.0663 (inactive) in experiment [3]; -0.0528 (inactive) in experiment [5]; 0.0567 (inactive) in experiment [6]; -0.188 (inactive) in experiment [7]. Moreover, the z-score in experiment [8] was 0.588 (inactive); in experiment [9] it was -0.0359. For the same compound, the composite z-score was 0.366 (inactive) in experiment [4] and -0.271 in experiment [10].
In the case of `COCCOC(=O)N1C(=O)[C@@]2(c3cc(C#CCCO)ccc31)[C@H](c1ccc(OCCO)cc1)N1[C@H](c3ccccc3)[C@H](c3ccccc3)OC(=O)[C@H]1[C@@H]2C(N)=O`, the z-score in experiment [1] is -0.569; in [2], 1.67 (inactive); in experiment [3] it was -0.371 (inactive); in [5] it was 0.449 (inactive); in experiment [6], 3.69 (inactive); in [7] it was 0.315 (inactive). The z-score in experiment [8] is 0.399 (inactive); in experiment [9], -0.103. The composite z-score in experiment [4] is 0.561 (inactive); in experiment [10], -0.192.
With `O=C1O[C@@H](c2ccccc2)[C@@H](c2ccccc2)N2[C@@H](c3ccccc3OCCO)[C@]3(C(=O)Nc4ccc(C#CC5(O)CCCCCC5)cc43)[C@@H](C(=O)N3CCN(c4ncccn4)CC3)[C@H]12`, the z-score in experiment [1] is 0.0783; in experiment [2], 1.62 (inactive); in [3], -1.18 (inactive); in experiment [5], 1.94 (inactive); in experiment [6], 4.01 (inactive); in experiment [7] it was -0.418 (inactive). In addition, the z-score was 0.247 (inactive) in experiment [8] and -0.737 in experiment [9]. Besides, the composite z-score in experiment [4] is 0.937 (inactive); in [10], 0.372.
With `OB1C=CCC(CCc2ccccc2)O1` (stereo not given), the z-score in [1] is -0.246; in experiment [2] it was -3.2 (inactive); in experiment [3], 0.506 (inactive); in experiment [5], 1.45 (inactive); in experiment [6] it was -2.36 (inactive); in [7], 2.73 (inactive). Moreover, the z-score in experiment [8] is 0.96 (inactive); in experiment [9], 0.23. Also, the composite z-score in [4] was -0.685 (inactive); in experiment [10], -0.275.
As for `NC(=O)[C@@]1(Cc2ccccc2)N=C(c2ccc(OCCCO)cc2)O[C@H]1c1ccccc1`, the z-score in [1] is -0.815; in experiment [2], -1.05 (inactive); in experiment [3] it was 0.597 (inactive); in [5], 0.466 (inactive); in experiment [6], -0.541 (inactive); in experiment [7], 1.54 (inactive). Moreover, the values for the z-score in experiment [8] and in [9] were 0.915 (inactive) and -0.0693, respectively. Further, the composite z-score is 0.842 (inactive) in experiment [4] and 0.225 in [10].
Turning to `[N-]=[N+]=Nc1ccccc1C[C@]1(C(=O)NCC(O)CO)N=C(c2ccc(OCCCO)cc2)O[C@H]1c1ccccc1` (stereo not given in full), the z-score is -0.577 in experiment [1]; -1.23 (inactive) in experiment [2]; -0.62 (inactive) in [3]; 1.13 (inactive) in experiment [5]; 2 (inactive) in [6]; -0.283 (inactive) in experiment [7]. Also, the z-score was -0.949 (inactive) in experiment [8] and -1 in experiment [9]. The composite z-score in [4] is 0.986 (inactive); in experiment [10] it was -0.0525.
`O=C1C2C=CC(C(O)c3ccc(-c4ccccc4)s3)N(Nc3ccccc3)C2C(=O)N1c1ccccc1` (stereo not given): the z-score in [1] was 0.809; in [2], -2.18 (inactive); in experiment [3] it was -0.171 (inactive); in experiment [5], 0.282 (inactive); in experiment [6], 0.119 (inactive); in [7] it was -0.172 (inactive). The values for the z-score in experiment [8] and in experiment [9] were 0.7 (inactive) and 0.428, respectively. Also, the composite z-score is 0.569 (inactive) in [4] and 0.59 in experiment [10].
For `O=C1C2C=CC(C(O)c3cc(C(F)(F)F)cc(C(F)(F)F)c3)N(Nc3ccccc3)C2C(=O)N1c1ccccc1` (stereo not given), the z-score in [1] is -0.621; in [2] it was -3.15 (inactive); in [3], -1.87 (inactive); in [5], 1.41 (inactive); in experiment [6] it was 0.596 (inactive); in experiment [7], -0.921 (inactive). Besides, the z-score in experiment [8] was -0.284 (inactive); in experiment [9] it was -2.49. In addition, the figures for the composite z-score in experiment [4] and in experiment [10] were 0.399 (inactive) and 0.0191, respectively.
